{"source": "PubChem BioAssay AID493244", "about": "(The Scripps Research Institute Molecular Screening Center, 2011)", "note": "Values joined by “and” are separate entries in the source; they are usually repeats but may differ in a detail not shown here. Equal values may be shown once. In all, about 340,000 compounds went through this assay and about 390 (0.11%) were called active. Shown is part of a subset that was picked to be rich in actives. Unmarked numbers belong to inactive results.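 How the source made its calls: active means inhibition above the mean inhibition of all tested compounds plus 3 SD (cut at about 17% in these data); inactive means the rest.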", "data": [{"molecular_target": "Troponin I, cardiac muscle (Homo sapiens) + Troponin T, cardiac muscle (Homo sapiens) + Troponin C, slow skeletal and cardiac muscles (Homo sapiens) (UniProt P19429+P45379+P63316)", "test": "calcium desensitizers of cardiac thin filaments – biochemical, IANBD-TnC fluorescence, EC70 calcium, primary screen (AID 493244);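 further: assay run at fixed EC70 calcium of 1.6 mM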", "details": "IANBD-labeled cardiac RTF, Ca2+ fluorescence; at 7.15 µM; active compounds read high", "values": [{"smiles": "Cc1ccc2c(cnn2C(=O)CCC(=O)NC2CCCC2)c1", "inhibition": "6.54%"}, {"smiles": "COc1ccc(NC(=O)CC2COc3ccccc3O2)c(OC)c1", "note": "(stereo not given)", "inhibition": "17.3% (active)"}, {"smiles": "Cc1ccc2nc(Nc3ncc4c(n3)CC(C)(C)CC4=O)nc(C)c2c1", "inhibition": "-5.46%"}, {"smiles": "CCCCn1c(N)c(N(CC(C)C)C(=O)CSc2ccc([N+](=O)[O-])cc2)c(=O)[nH]c1=O", "inhibition": "-11.5%"}, {"smiles": "Cc1ccsc1C(C(=O)NC1CCCCC1)N(C(=O)Cc1cccs1)C1CC1", "note": "(stereo not given)", "inhibition": "-0.55%"}, {"smiles": "Cc1cc(C)c2nc(SCC(=O)N(C)C3CCS(=O)(=O)C3)cc(C)c2c1", "note": "(stereo not given)", "inhibition": "-11.7%"}, {"smiles": "CCCCCn1c(=O)c(C(=O)OCC)c(Cl)c2ccccc21", "inhibition": "2.78%"}, {"smiles": "CCN(CC(=O)Nc1c(F)cccc1F)C(=O)c1ccc(-c2ccc(C(C)=O)cc2)o1", "inhibition": "1.58%"}, {"smiles": "COc1ccc(NC(=O)NCc2ccc3c(c2)OCO3)c(OC)c1", "inhibition": "-6.62%"}, {"smiles": "COC(=O)C1=NN(c2ccccc2)C2C(=O)N(c3ccccc3OC)C(=O)C12", "note": "(stereo not given)", "inhibition": "-2.73%"}, {"smiles": "Cc1c(S(=O)(=O)N2CC(C)CC(C)C2)c(=O)n(C)c(=O)n1C", "note": "(stereo not given)", "inhibition": "-1.29%"}, {"smiles": "CCCCCCCCNS(=O)(=O)CCNC1CCCCC1", "inhibition": "-2.61%"}, {"smiles": "COc1ccc(C2CC(=O)NC(=O)C2)cc1", "inhibition": "-0.2%"}, {"smiles": "COC(=O)CN(c1cccc(C(C)=O)c1)S(C)(=O)=O", "inhibition": "-2.17%"}, {"smiles": "Cc1nc(-c2ccccc2)sc1-c1nnc(C2CC2)o1", "inhibition": "-8.96%"}, {"smiles": "O=C(CNC(=O)C12CC3CC(CC(C3)C1)C2)OCC(=O)N1CCCCC1", "inhibition": "-10.1%"}, {"smiles": "O=C(O)CCCCOn1ccnc1", "inhibition": "-6.34%"}, {"smiles": "COc1ccc(NC2=CC(=S)NC(C)(C)C2)cc1", "inhibition": "-18.1%"}, {"smiles": "COc1ccc(CCC(=O)Nc2ccc(Cl)c(S(=O)(=O)N3CCOCC3)c2)cc1OC", "inhibition": "-10.9%"}, {"smiles": "CCCN(CCC)CCCNC(=O)CNC(=O)c1nn(-c2ccc(OC)cc2)c(=O)c2ccccc12", "inhibition": "1.59%"}, {"smiles": "OCCC1CN(Cc2ccc(Oc3ncccn3)cc2)CCN1CCc1ccccc1", "note": "(stereo not given)", "inhibition": "-5.37%"}, {"smiles": "COc1ccc(C(F)(F)F)cc1N/C=C\\c1nnnn1-c1ccc(C)cc1", "inhibition": "-1.14%"}, {"smiles": "COc1cc(OC)cc(C(=O)NCC(=O)OCc2csc(-c3ccccc3)n2)c1", "inhibition": "17.6% (active)"}, {"smiles": "COC(=O)c1ccc(COC(=O)CNC(=O)c2cccc(OC)c2)o1", "inhibition": "-10.2%"}, {"smiles": "CN(CCCC(=O)Nc1nccs1)S(=O)(=O)c1ccc(Cl)cc1", "inhibition": "-8.75%"}, {"smiles": "COc1ccc(S(=O)(=O)NCC2CCCN(C(=O)c3occc3C)C2)cc1", "note": "(stereo not given)", "inhibition": "-1.36%"}, {"smiles": "CC(C)(C)c1ccc(C(=O)NCc2nnc(SCC(=O)N3CCCc4ccccc43)n2-c2ccccc2)cc1", "inhibition": "-6.84%"}, {"smiles": "O=C(O)c1ccccc1N=N/C(=N/Nc1cc(S(=O)(=O)O)ccc1O)c1ccccc1", "inhibition": "5.68%"}, {"smiles": "COc1ccc(Cl)cc1NC(=O)[C@@H]1CCCN1C(=O)c1cccs1", "inhibition": "5.41%"}, {"smiles": "CCOC(=O)C1Cn2c(nc3c(c2=O)C(C)(CC)Cc2ccccc2-3)S1", "note": "(stereo not given)", "inhibition": "-5.87%"}, {"smiles": "CC1CCCCC1NC(=O)COC(=O)Cc1ccc(Br)cc1", "note": "(stereo not given)", "inhibition": "-1.84%"}, {"smiles": "C=CCn1c(N)cc(=O)nc1SCC(=O)Nc1cccc2ccccc12", "inhibition": "-2.98%"}, {"smiles": "CC(C)CC(=O)c1c[nH]c(C(=O)NCc2ccccc2)c1", "inhibition": "-10.5%"}, {"smiles": "O=C1COc2ccc(C(=O)COC(=O)C3CC(O)CN3S(=O)(=O)c3ccc(Cl)cc3)cc2N1", "note": "(stereo not given)", "inhibition": "-1.25%"}, {"smiles": "CSCCC1NC(=O)N(CC(=O)Nc2cccc(S(=O)(=O)N3CCCCCC3)c2)C1=O", "note": "(stereo not given)", "inhibition": "-6.38%"}, {"smiles": "Cc1ccc(C(=O)C[n+]2cc(-c3ccccc3)n3c2CCCCC3)cc1", "inhibition": "-12.2% and -7.58%"}, {"smiles": "COc1cc(OC)cc(-c2c(-c3ccc(F)cc3)c3cc(-c4ccc5cc[nH]c5c4)ccc3n2C)c1", "inhibition": "0.02%"}, {"smiles": "C[C@]12c3[nH]c4ccc(Cl)cc4c3CCN1C(=O)[C@@H](CC(=O)NCCCn1ccnc1)C[C@@H]2C(=O)N1CCOCC1", "inhibition": "-5.19%"}, {"smiles": "CC1CC(C)CN(C(=O)CSc2ccsc2[N+](=O)[O-])C1", "note": "(stereo not given)", "inhibition": "-12.4%"}, {"smiles": "COC(=O)c1cccc(N(CC(=O)NCC2CCCO2)C(=O)CCC(=O)Nc2cc(C)on2)c1", "note": "(stereo not given)", "inhibition": "17.2% (active)"}, {"smiles": "Cc1ccc(OC(=O)CCC(=O)Nc2ccc(Br)cc2)cc1", "inhibition": "-3.9%"}, {"smiles": "COc1ccccc1CCC(=O)NNC(=O)c1ccncc1", "inhibition": "-23.1%"}, {"smiles": "O=C(C[C@H]1C(=O)N(c2ccc(F)c(F)c2)C[C@@H]1Cc1ccccc1)Nc1ccccc1", "inhibition": "-7.8%"}, {"smiles": "Cc1ccc(NC(=O)CN(C)C(=O)c2ccc(Br)o2)cc1", "inhibition": "-14.7%"}, {"smiles": "CC(C)C[C@H]1CN=C(Nc2ccccc2)N1CC1CCCCC1", "inhibition": "-2.92%"}, {"smiles": "CCc1[nH]nc(C(=O)N2CCCC(CO)(Cc3ccc(F)cc3F)C2)c1C", "note": "(stereo not given)", "inhibition": "-5.33%"}, {"smiles": "Cc1ccc(C(=O)NCCc2nnc(SCC(=O)Nc3cccc(C(=O)O)c3)n2C)cc1", "inhibition": "-8.53%"}, {"smiles": "CCOC(=O)c1sc(N(Cc2ccccc2)C(=O)CN2C(=O)CN(C)C2=O)nc1C", "inhibition": "-19.2%"}, {"smiles": "CCc1nnc(NC(=O)c2cc(S(=O)(=O)N3CCN(CC)CC3)ccc2Cl)s1", "inhibition": "-8.17%"}, {"smiles": "CC1(C)CC(=O)C=C(NCc2ccncc2)C1", "inhibition": "-4.04%"}]}]}
